Several values for one entry are separate records, joined by “and”; a condition that tells them apart may be missing. Identical values can stand only once. Screen size: about 5,500 compounds; about 2,000 (36%) were called active. Inconclusive results (about 18%) are left out. Rule as the data show it: active = normalized growth mostly below about 0.91 (no sharp cut-off); inconclusive = no clear call, values can overlap the other calls; inactive = mostly above about 0.92. This is one part of the list.
Experiment: chemical genetic growth profiling, strain panel (AID 1159580);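 also: tested at 20 µM; growth read once vehicle control cultures reached saturation at 30 °C; 1 = growth at the plate median or of vehicle wells; lower values mean less growth of the strain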
Details: growth OD

Measured: normalized growth

O=C(OCC(O)CO)c1ccccc1Nc1ccnc2cc(Cl)ccc12 (configuration not stated)
inactive: S. cerevisiae deletion strains, locus YAL013W, strain DEP1, stronger effect = lower value 0.996 | S. cerevisiae deletion strains, locus YBR021W, strain FUR4, stronger effect = lower value 1.01 | S. cerevisiae deletion strains, locus YBR229C, strain ROT2, stronger effect = lower value 0.994 | S. cerevisiae deletion strains, locus YCL029C, strain bik1, stronger effect = lower value 0.961 | S. cerevisiae deletion strains, locus YDL035C, strain GPR1, stronger effect = lower value 1.01 | S. cerevisiae deletion strains, locus YDL074C, strain BRE1, stronger effect = lower value 0.978 | S. cerevisiae deletion strains, locus YDL101C, strain DUN1, stronger effect = lower value 0.98 | S. cerevisiae deletion strains, locus YDL134C, strain PPH21, stronger effect = lower value 0.999 | S. cerevisiae deletion strains, locus YDL185W, strain tfp1, stronger effect = lower value 0.978 | S. cerevisiae deletion strains, locus YDL192W, strain arf1, stronger effect = lower value 0.99 | S. cerevisiae deletion strains, locus YDR101C, strain arx1, stronger effect = lower value 0.988 | S. cerevisiae deletion strains, locus YDR150W, strain NUM1, stronger effect = lower value 0.98 | S. cerevisiae deletion strains, locus YDR162C, strain NBP2, stronger effect = lower value 0.992 | S. cerevisiae deletion strains, locus YDR318W, strain mcm21, stronger effect = lower value 0.977 | S. cerevisiae deletion strains, locus YDR388W, stronger effect = lower value 0.997 | S. cerevisiae deletion strains, locus YDR502C, strain sam2, stronger effect = lower value 0.975 | S. cerevisiae deletion strains, locus YEL061C, strain CIN8, stronger effect = lower value 0.997 | S. cerevisiae deletion strains, locus YER110C, stronger effect = lower value 0.978 | S. cerevisiae deletion strains, locus YER155C, strain BEM2, stronger effect = lower value 0.988 | S. cerevisiae deletion strains, locus YER167W, strain BCK2, stronger effect = lower value 0.986 | S. cerevisiae deletion strains, locus YGL078C, strain dbp3, stronger effect = lower value 0.995 | S. cerevisiae deletion strains, locus YGL086W, strain mad1, stronger effect = lower value 0.999 | S. cerevisiae deletion strains, locus YGL248W, strain PDE1, stronger effect = lower value 0.983 | S. cerevisiae deletion strains, locus YGR078C, strain PAC10, stronger effect = lower value 0.962 | S. cerevisiae deletion strains, locus YGR135W, strain pre9, stronger effect = lower value 0.974 | S. cerevisiae deletion strains, locus YGR229C, strain SMI1, stronger effect = lower value 0.981 | S. cerevisiae deletion strains, locus YGR252W, strain gcn5, stronger effect = lower value 1.06 | S. cerevisiae deletion strains, locus YHR030C, strain SLT2, stronger effect = lower value 0.991 and 0.957 | S. cerevisiae deletion strains, locus YHR079C, strain IRE1 (second series), stronger effect = lower value 0.989 | S. cerevisiae deletion strains, locus YHR079C, strain IRE1, stronger effect = lower value 0.969 | S. cerevisiae deletion strains, locus YHR094C, strain hxt1, stronger effect = lower value 0.979 | S. cerevisiae deletion strains, locus YHR129C, strain ARP1, stronger effect = lower value 0.981 | S. cerevisiae deletion strains, locus YHR200W, strain rpn10, stronger effect = lower value 0.987 | S. cerevisiae deletion strains, locus YIL066C, strain RNR3, stronger effect = lower value 0.98 | S. cerevisiae deletion strains, locus YIL073C, strain SPO22, stronger effect = lower value 0.925 | S. cerevisiae deletion strains, locus YIL125W, strain kgd1, stronger effect = lower value 0.991 | S. cerevisiae deletion strains, locus YIR030C, strain dcg1, stronger effect = lower value 0.988 | S. cerevisiae deletion strains, locus YJL095W, strain BCK1, stronger effect = lower value 0.943 and 0.974 | S. cerevisiae deletion strains, locus YJL134W, strain LCB3, stronger effect = lower value 0.993 | S. cerevisiae deletion strains, locus YJL168C, strain set2, stronger effect = lower value 0.995 | S. cerevisiae deletion strains, locus YJL187C, strain SWE1 (second series), stronger effect = lower value 0.936 | S. cerevisiae deletion strains, locus YJR043C, strain POL32, stronger effect = lower value 0.982 | S. cerevisiae deletion strains, locus YJR066W, strain TOR1, stronger effect = lower value 0.912 | S. cerevisiae deletion strains, locus YJR075W, strain HOC1, stronger effect = lower value 0.978 | S. cerevisiae deletion strains, locus YKL009W, strain mrt4, stronger effect = lower value 0.968 | S. cerevisiae deletion strains, locus YKL068W, stronger effect = lower value 0.987 | S. cerevisiae deletion strains, locus YKL085W, strain MDH1 (second series), stronger effect = lower value 0.975 | S. cerevisiae deletion strains, locus YKL085W, strain MDH1, stronger effect = lower value 0.975 | S. cerevisiae deletion strains, locus YKL190W, strain CNB1, stronger effect = lower value 0.984 | S. cerevisiae deletion strains, locus YKR001C, strain vps1, stronger effect = lower value 0.99 | S. cerevisiae deletion strains, locus YLR039C, strain RIC1, stronger effect = lower value 1.01 | S. cerevisiae deletion strains, locus YLR058C, strain SHM2, stronger effect = lower value 0.986 | S. cerevisiae deletion strains, locus YLR102C, strain apc9, stronger effect = lower value 0.992 | S. cerevisiae deletion strains, locus YLR113W, strain HOG1, stronger effect = lower value 1.01 | S. cerevisiae deletion strains, locus YLR262C, strain YPT6, stronger effect = lower value 1.03 | S. cerevisiae deletion strains, locus YLR268W, strain sec22, stronger effect = lower value 0.918 | S. cerevisiae deletion strains, locus YLR330W, strain CHS5, stronger effect = lower value 0.988 | S. cerevisiae deletion strains, locus YLR342W, strain FKS1 (second series), stronger effect = lower value 1.05 | S. cerevisiae deletion strains, locus YLR371W, strain rom2, stronger effect = lower value 0.985 | S. cerevisiae deletion strains, locus YLR418C, strain cdc73, stronger effect = lower value 0.924 | S. cerevisiae deletion strains, locus YML016C, strain PPZ1, stronger effect = lower value 0.999 | S. cerevisiae deletion strains, locus YML032C, strain rad52, stronger effect = lower value 0.971 | S. cerevisiae deletion strains, locus YML124C, strain tub3, stronger effect = lower value 0.988 | S. cerevisiae deletion strains, locus YMR078C, strain ctf18, stronger effect = lower value 0.99 | S. cerevisiae deletion strains, locus YMR223W, strain ubp8, stronger effect = lower value 1.01 | S. cerevisiae deletion strains, locus YMR263W, strain SAP30, stronger effect = lower value 0.976 | S. cerevisiae deletion strains, locus YMR307W, strain GAS1, stronger effect = lower value 0.984 | S. cerevisiae deletion strains, locus YNL067W, strain RPL9B, stronger effect = lower value 0.968 | S. cerevisiae deletion strains, locus YNL128W, strain TEP1, stronger effect = lower value 0.975 | S. cerevisiae deletion strains, locus YNL153C, strain GIM3, stronger effect = lower value 0.976 | S. cerevisiae deletion strains, locus YNL183C, strain NPR1, stronger effect = lower value 0.899 | S. cerevisiae deletion strains, locus YNL233W, strain BNI4, stronger effect = lower value 0.974 | S. cerevisiae deletion strains, locus YNL250W, strain rad50, stronger effect = lower value 0.969 | S. cerevisiae deletion strains, locus YNL271C, strain bni1, stronger effect = lower value 0.987 | S. cerevisiae deletion strains, locus YNL298W, strain CLA4, stronger effect = lower value 0.993 | S. cerevisiae deletion strains, locus YNL307C, strain MCK1, stronger effect = lower value 0.983 | S. cerevisiae deletion strains, locus YNL322C, strain KRE1, stronger effect = lower value 0.988 | S. cerevisiae deletion strains, locus YNR052C, strain pop2, stronger effect = lower value 1.01 | S. cerevisiae deletion strains, locus YOL006C, strain TOP1, stronger effect = lower value 0.929 | S. cerevisiae deletion strains, locus YOL012C, strain htz1 1.65 | S. cerevisiae deletion strains, locus YOL147C, strain pex11, stronger effect = lower value 0.98 | S. cerevisiae deletion strains, locus YOR061W, strain CKA2, stronger effect = lower value 0.99 | S. cerevisiae deletion strains, locus YOR069W, strain VPS5, stronger effect = lower value 0.996 | S. cerevisiae deletion strains, locus YOR136W, strain idh2, stronger effect = lower value 0.998 | S. cerevisiae deletion strains, locus YOR144C, strain elg1, stronger effect = lower value 0.993 | S. cerevisiae deletion strains, locus YOR184W, strain ser1, stronger effect = lower value 0.954 | S. cerevisiae deletion strains, locus YOR231W, strain MKK1, stronger effect = lower value 0.983 | S. cerevisiae deletion strains, locus YOR316C, strain cot1, stronger effect = lower value 0.982 | S. cerevisiae deletion strains, locus YPL055C, strain LGE1, stronger effect = lower value 0.938 | S. cerevisiae deletion strains, locus YPL241C, strain CIN2, stronger effect = lower value 0.991 | S. cerevisiae deletion strains, locus YPL256C, strain CLN2, stronger effect = lower value 0.927 | S. cerevisiae deletion strains, locus YPR119W, strain clb2, stronger effect = lower value 0.99 | S. cerevisiae deletion strains, locus YPR141C, strain kar3, stronger effect = lower value 0.97 | S. cerevisiae deletion strains, locus YPR163C, strain tif3, stronger effect = lower value 0.979 | S. cerevisiae deletion strains, locus YPR167C, strain met16, stronger effect = lower value 0.989 | S. cerevisiae deletion strains, strain wtn01, stronger effect = lower value 0.98 | S. cerevisiae strains, strain wild type, stronger effect = lower value 0.991

Source: PubChem BioAssay AID1159580 (chemical genetic matrix, 2015)
